60 compounds from PubChem BioAssay (NCATS) can be followed below.

Where “and” joins values, the source holds several entries; their conditions need not be identical. Identical values can stand only once. Results filed as inconclusive are left out. Values without a mark were called inactive. Calls of active or inactive are those of the source. Calls come from the whole dose curve.

Test [1] addresses Bile acid receptor (Homo sapiens) (UniProt Q96RI1). In words: qHTS assay for small molecule agonists of farnesoid X receptor signaling (AID 588527).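 Note: 0% = vehicle basal and 100% = reference agonist.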 Particulars: HEK293T FXR-UAS-bla, beta-lactamase ratio, 16 h; activation: active compounds read high. The method in brief: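 Read-out: beta-lactamase reporter fluorescence with CCF4 substrate in GeneBLAzer FXR-UAS-bla HEK293T cells, after 16 h compound exposure at 37 C. Response scaled between DMSO basal (0%) and chenodeoxycholic acid at 100 uM (100%).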
(In general: qHTS replaces the single test concentration by a dilution series.)

The target in test [2] is Peroxisome proliferator-activated receptor delta (Homo sapiens) (UniProt Q03181). Put plainly: qHTS assay for small molecule agonists of peroxisome proliferator-activated receptor delta signaling (AID 588534).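 Note: 0% = DMSO basal wells and 100% = positive control agonist at 10 µM.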 Particulars: HEK293T PPARdelta-UAS-bla, beta-lactamase ratio, 18 h; series mostly up to 76.7 µM. The method in brief:
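Fluorescence from CCF4 substrate cleavage by beta-lactamase reporter, read 2 hrs at RT, measured agonist activity. Compounds were tested with 18 hrs exposure at 37 C. Concentration-response data fitted to Hill equation.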

Chain of Bile acid receptor (Homo sapiens) (Q96RI1 whole entry, looked up): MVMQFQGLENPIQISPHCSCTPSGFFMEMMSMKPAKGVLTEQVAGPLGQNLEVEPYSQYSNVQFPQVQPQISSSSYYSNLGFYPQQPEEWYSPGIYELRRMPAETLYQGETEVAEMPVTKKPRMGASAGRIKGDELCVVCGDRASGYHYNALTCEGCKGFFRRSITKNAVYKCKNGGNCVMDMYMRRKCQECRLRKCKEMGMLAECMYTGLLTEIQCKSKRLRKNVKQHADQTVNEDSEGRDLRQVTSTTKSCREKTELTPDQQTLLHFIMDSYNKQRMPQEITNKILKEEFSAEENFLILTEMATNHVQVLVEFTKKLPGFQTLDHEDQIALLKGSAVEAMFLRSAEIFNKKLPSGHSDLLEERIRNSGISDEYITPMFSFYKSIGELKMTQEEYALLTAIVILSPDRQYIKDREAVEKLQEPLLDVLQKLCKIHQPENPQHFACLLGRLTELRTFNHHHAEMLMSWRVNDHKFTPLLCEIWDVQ
Chain of Peroxisome proliferator-activated receptor delta (Homo sapiens) (Q03181 whole entry, looked up): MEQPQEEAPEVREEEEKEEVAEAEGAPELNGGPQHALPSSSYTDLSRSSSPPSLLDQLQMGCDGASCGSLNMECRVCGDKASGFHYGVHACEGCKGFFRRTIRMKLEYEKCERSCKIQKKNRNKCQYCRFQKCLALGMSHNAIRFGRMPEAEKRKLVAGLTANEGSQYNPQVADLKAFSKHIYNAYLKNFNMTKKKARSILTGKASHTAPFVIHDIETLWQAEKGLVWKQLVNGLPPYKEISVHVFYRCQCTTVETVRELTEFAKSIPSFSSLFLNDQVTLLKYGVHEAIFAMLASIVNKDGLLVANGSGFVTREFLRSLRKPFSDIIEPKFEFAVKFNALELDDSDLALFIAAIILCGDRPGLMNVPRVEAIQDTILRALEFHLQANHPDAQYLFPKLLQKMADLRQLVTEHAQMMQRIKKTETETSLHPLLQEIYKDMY

Regarding `CCCCC(CC)COCCCN` (stereo not given), the activation in test [1] was -0.0297%. Besides, the result in test [2] was inactive.
Take `C=C(C)C(=O)OCC(CC)(COC(=O)C(=C)C)COC(=O)C(=C)C`: the activation in test [1] was -1.88%. For the same compound, in test [2], the result was inactive.
In the case of `O=S(=O)(O)c1ccc(N=Nc2cc(S(=O)(=O)O)c3ccccc3c2O)c2ccccc12`, the activation in test [1] was 2.06%. The result in test [2] was inactive.
In the case of `c1ccc(B(c2ccccc2)c2ccccc2)cc1`, in test [1], the activation is 2.92%. Also, in test [2], the result was inactive.
The matching figures for `CCCC(C)CO` (stereo not given): 1.08% and “inactive”.
The like results for `O=S(=O)(O)c1cc(S(=O)(=O)O)c2c(N=Nc3ccccc3)c(O)ccc2c1` were, in that order, 2.46% and “inactive”.
`CC(C)O.CC(C)O.CC(C)O.CC(C)O.[Ti]`: the activation in test [1] was -5.62%. Besides, in test [2], the outcome was inactive.
On to `O=C(O)CC(C(=O)O)C(CC(=O)O)C(=O)O` (stereo not given), for which the activation in test [1] was -1.38% and -0.082%. Also, in test [2], the result was inactive.
As for `CC(C)C(=O)OCC(C)(C)C(O)C(C)C` (stereo not given), the activation in test [1] was -0.406%. The result in test [2] was inactive.
With `CC#N`, in test [1], the activation was -1.26%. For the same compound, the outcome in test [2] was inactive.
Take `NN(c1ccccc1)c1ccccc1`: in test [1], the activation was -1.98%. Besides, the result in test [2] was inactive.
Turning to `O=C(O)c1ccc(Cl)cc1Cl`, in test [1], the activation was -2.47%. In test [2], the outcome was inactive.
Regarding `COC(=O)C1CCC(C(=O)OC)CC1` (stereo not given), the activation in test [1] is -4.06%. Further, the result in test [2] was inactive.
As to `CCc1cccc(C)c1N(C(=O)CS(=O)(=O)O)[C@@H](C)COC`, the activation in test [1] is 1.55%. Also, the outcome in test [2] was inactive.
Regarding `CC(C)CCC[C@@H](C)[C@H]1CC[C@H]2[C@@H]3CC=C4C[C@@H](O)CC[C@]4(C)[C@H]3CC[C@]12C`, the activation in test [1] was 0.612%. Moreover, the result in test [2] was inactive.
For `CSCCC=O`, in test [1], the activation was -2.56%. Further, the result in test [2] was inactive.
The matching figures for `C=Cc1ccccc1Br`: 2.37% and “inactive”.
On to `CCCCCC/C(C=O)=C\c1ccccc1`, for which the activation in test [1] was -2.14%. Moreover, the result in test [2] was inactive.
For `CCCCCCCOC(=O)c1ccccc1C(=O)OCCCCCCC`, in test [1], the activation was -0.976%. Besides, in test [2], the outcome was inactive.
Take `CC(C)[C@@H]1CC[C@@H](C)C[C@H]1O`: the activation in test [1] is 0.612%. The result in test [2] was inactive.
Regarding `CC(=O)Nc1ccc(N=Nc2cc(C)ccc2O)cc1`, in test [1], the activation was 0.585%. Further, the result in test [2] was inactive.
As for `CCC(=O)C1C(=O)CC(C(=O)O)CC1=O` (stereo not given), the activation in test [1] was -1.69%. The result in test [2] was inactive.
For the compound `C[C@]12CCC(=O)C=C1CC[C@@H]1[C@@H]2[C@@H](O)C[C@]2(C=O)[C@@H](C(=O)CO)CC[C@@H]12`, the activation in test [1] was 1.4%. For the same compound, in test [2], the outcome was inactive.
For the compound `OCC(CO)(CBr)CBr`, the activation in test [1] was -0.248%. Moreover, in test [2], the result was inactive.
Consider `Nc1cc(Cl)c(N)c(Cl)c1`, for which the activation in test [1] is -3.48%. For the same compound, the outcome in test [2] was inactive.
In the case of `CC(COc1ccc(C(C)(C)C)cc1)OS(=O)OCCCl` (stereo not given), in test [1], the activation was 3.02%. Further, the outcome in test [2] was inactive.
With `NC(=O)Nc1nc2ccccc2[nH]1`, in test [1], the activation is -1.18%. In addition, in test [2], the outcome was inactive.
As to `O=C(O)c1ccccc1Cl`, the activation in test [1] is 1.39%. The outcome in test [2] was inactive.
`CC(C)=CCl`: in test [1], the activation is -3.14%. The result in test [2] was inactive.
As to `Cc1ccc(Cl)cc1`, the activation in test [1] is -1.75%. In addition, in test [2], the outcome was inactive.
On to `CC(C)=CCC[C@@H](C)[C@H]1CC[C@@]2(C)C3=C(CC[C@]12C)[C@@]1(C)CC[C@H](O)C(C)(C)[C@@H]1CC3`, for which the activation in test [1] was -5.29%. For the same compound, the result in test [2] was inactive.
`C=CC(=O)OCCCC`: the activation in test [1] was -3.45%. In test [2], the outcome was inactive.
Take `CC(=O)c1c(C)c([N+](=O)[O-])c(C(C)(C)C)c([N+](=O)[O-])c1C`: the activation in test [1] was 1.55%. Moreover, in test [2], the outcome was inactive.
`Nc1ccc(N=Nc2ccccc2)c(N)c1`: the activation in test [1] was -2.91%. The outcome in test [2] was inactive.
Turning to `CCc1ccccc1O`, the activation in test [1] was -1.44%. For the same compound, the result in test [2] was inactive.
On to `CS/C(=N\O)C(=O)N(C)C`, for which the activation in test [1] was -1.99%. Also, the outcome in test [2] was inactive.
In the case of `CC(C)Cc1c(C(=O)O)c(C(F)F)nc(C(F)(F)F)c1C1=NCCS1`, the activation in test [1] was 0.784%. Also, the result in test [2] was inactive.
Consider `CC(=O)c1cccc([N+](=O)[O-])c1`, for which the activation in test [1] was -1.11%. In addition, in test [2], the result was inactive.
For the compound `CC(C)OCC1CO1` (stereo not given), the activation in test [1] was -0.0386%. Besides, in test [2], the result was inactive.
Turning to `c1ccc2[nH]cnc2c1`, in test [1], the activation was -1.83%. Moreover, the outcome in test [2] was inactive.
In the case of `CC(=C/C=C/C(C)=C/C=C/C=C(C)/C=C/C=C(C)/C=C/C(=O)O)/C=C/C(=O)O`, the activation in test [1] was -1.08%. The result in test [2] was inactive.
As for `O=C(O)c1cccc(C(=O)O)c1`, the activation in test [1] is -0.333%. The result in test [2] was inactive.
Take `C=C1C[C@]23C[C@@]1(O)CC[C@H]2[C@@]12C=C[C@H](O)[C@@](C)(C(=O)O1)[C@H]2[C@@H]3C(=O)O`: the activation in test [1] was 0.442%. In addition, in test [2], the result was inactive.
The like results for `CCCCC(CC)COP(=O)(O)OCC(CC)CCCC` (stereo not given) were, in that order, -0.5% and “inactive”.
The matching figures for `CC(C)CCOC(=O)/C=C/c1ccccc1`: -2.58% and “inactive”.
Consider `CCO[Si](CCCN)(OCC)OCC`, for which, in test [1], the activation is -1.61% and 1.5%. In addition, the result in test [2] was inactive.
`CCCCCCOCCOCCO`: the activation in test [1] was -1.2%. Also, the outcome in test [2] was inactive.
Turning to `O=C1OC(=O)c2c(Cl)c(Cl)c(Cl)c(Cl)c21`, the activation in test [1] was -0.745% and 3.66%. Besides, the outcome in test [2] was inactive.
On to `CC1=CC(=O)CC(C)(C)C1(O)/C=C/C(C)=C\C(=O)O` (stereo not given), for which the activation in test [1] is -3.19%. The result in test [2] was inactive.
The like results for `CCC/C(=N\OCC)C1=C(O)CC(O)(CC(C)S(=O)(=O)CC)CC1=O` (stereo not given) were, in that order, 0.69% and “inactive”.
The matching figures for `C1=C/CC/C=C/CC/C=C/CC/1`: -1.27% and “inactive”.
Consider `C=C(C)C(=O)OCCCCCCCCCCCCCCCC`, for which the activation in test [1] is -3.87%. For the same compound, the result in test [2] was inactive.
For the compound `CCC(C)(C)C(=O)O`, the activation in test [1] is 0.339%. For the same compound, in test [2], the result was inactive.
Consider `O=C(O)CN(CCCN(CC(=O)O)CC(=O)O)CC(=O)O`, for which the activation in test [1] was 8.42%. Further, in test [2], the outcome was inactive.
As for `O=C(O)c1ccc(Cl)c(Cl)c1`, the activation in test [1] is -2.87%. In addition, in test [2], the outcome was inactive.
In the case of `C/C(Cl)=C/CCl`, in test [1], the activation was 0.345%. Also, in test [2], the outcome was inactive.
The matching figures for `C=CC(=O)OCCCCCCOC(=O)C=C`: -0.189% and “inactive”.
For the compound `CN(CCO)CC(O)Cn1cnc2c1c(=O)n(C)c(=O)n2C` (stereo not given) (tested in a mixture with another compound), in test [1], the activation was 1.67%. Also, in test [2], the result was inactive.
As for `Cc1ccc(C#N)cc1`, the activation in test [1] is -2.61%. Further, in test [2], the outcome was inactive.
The matching figures for `CCOc1ccc(NC(=O)OC(C)C)cc1OCC`: -1.45% and “inactive”.
